Shown are actives, neighbours in structure and some others; about 0.9% of the full set was active somewhere.
ugtP null kill: growth inhibition of S. aureus ugtP deletion strain; growth inhibition, % (no concentration beside the values); 330,000 compounds, 0.54% hits; S. aureus RN4220 ugtP deletion, OD600 growth, 16 h; in the data active = growth inhibition above about 68%;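 also: plate controls were untreated wells for no effect and antibiotic for full effect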
Mtb bLac sens: beta-lactam sensitization of Mtb H37Rv | M. tuberculosis H37Rv growth with meropenem, percent inhibition | inhibition, % at 25 µM | AID 434955 | 330,000 compounds, 0.27% hits; call rule not given here;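 also: growth measured after seven days incubation then overnight dye step; 0% = bacteria only wells and 100% = bacteria with antibiotic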
BioA inh: blocks M. tuberculosis BioA enzyme activity. purified M. tuberculosis BioA enzyme, plate reader. inhibition, % at 9.99 µM. 360,000 compounds, 0.096% hits. AID 602481; in the data active = inhibition above about 40%; inconclusive = no clear call, values can overlap the other calls
Sa RN4220 lethal: kills Staphylococcus aureus RN4220 | S. aureus RN4220 growth, OD600, 16 h | inhibition, % (test concentration not listed) | 330,000 compounds, 0.33% hits | AID 1259311; in the data active = inhibition above about 85%;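 also: plate controls were untreated cells for no effect and reference antibiotic for full effect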
PfHsp40 rescue: rescue of PfHsp40-mediated yeast toxicity; S. cerevisiae expressing PfHsp40, growth rescue, ATP luminescence; growth rescue, % at 12.5 µM; 340,000 compounds, 0.68% hits; in the data active = growth rescue above about 28%, passing the limit was not always enough; inconclusive = no clear call, values can overlap the other calls;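 also: yeast W303a lacking pdr1 and pdr3 grown in galactose medium; growth measured after three days at 30 °C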
Starred values were filed as active, the others as inactive; ? = inconclusive; nt = no result given; ! = a repeat was not active.

SMILES | ugtP null kill | Mtb bLac sens | BioA inh | Sa RN4220 lethal | PfHsp40 rescue
O=S1(=O)C2CC3O[C@]2(CC3c2ccc(F)cc2)CN1Cc1ccc(Cl)cc1 (stereo not given in full) | -21 | nt | nt | 2 | nt
C[C@@]12C(=O)N(Cc3ccco3)CC(=O)N1C1c3ccccc3OCC1C2c1ccccc1 (stereo not given in full) | -2 | nt | nt | 2 | nt
CCCOC(=O)C1NC(=O)N2C1SC(C)(C)C2C(=O)OCCC (stereo not given) | -3 | nt | nt | 7 | nt
CC1CCN(c2nc(-c3ccccc3)cc(C(F)(F)F)n2)CC1 | 88* | -6 | 0 | 0 | 1
O=S(=O)(NC1CC2CCC1C2)c1ccc(Br)cc1 (stereo not given) | -6 | 2 | -3 | -2 | 67*
Cc1ccccc1C(=O)NC(=S)Nc1ccc(Oc2ccc(Cl)cc2)cc1 | 86* | -8 | -1 | -14 | -1
O=C1CC2c3c(cccc3CN1Cc1ccc(Cl)cc1)CC(O)C2O (stereo not given) | 5 | nt | nt | 8 | nt
CCN(C(=O)c1ccccc1F)c1nc(-c2ccc(OC)cc2)cs1 | 90* | 0 | -1 | -7 | 4
CC(C)COC(=O)CCn1[nH]c(=O)c2ccccc2c1=O | -3 | -5 | -2 | 7 | 0
CCCCNc1c(-c2ccc(-c3ccc(OC)cc3)c(OC)c2)nc2ccccn12 | -33 | 93 | 1 | 1 | 251*
CC1CN(C(C)CO)C(=O)c2cccc(NC(=O)c3ccncc3)c2OC1CN(C)S(=O)(=O)c1ccccc1 (stereo not given) | -6 | nt | nt | 2 | nt
CCN1C(=O)C2C(c3ccc(SC4CCCCC4)c(OC)c3)N3CCCC[C@@]3(C(=O)OC)C2C1=O (stereo not given in full) | 2 | nt | nt | -3 | nt
Cc1ccc(CN2CC(C(=O)N(Cc3nnc(-c4ccccc4Cl)o3)C3CC3)CC2=O)cc1 (stereo not given) | 4 | 0 | 3 | 5 | 561*
COc1ccc(-c2n(CC(=O)OC3CC(C)CCC3C(C)C)c3ccccc3[n+]2C)cc1 (stereo not given) | 101* | nt | nt | 101* | 0
CNC(=O)C[C@@H]1CC[C@H]2[C@@H](COC[C@H](O)CN2C(=O)Nc2ccc(Cl)c(Cl)c2)O1 | nt | nt | 0 | nt | nt
O=C(NN=Cc1ccc([N+](=O)[O-])o1)c1cn(-c2ccccc2)nc1-c1ccc(F)cc1 | 98* | nt | nt | 71 | nt
O=C(Nc1nc(NC(=O)c2ccco2)n(-c2ccccc2)n1)c1ccccc1 | 76 | 98 | 3 | 92* | -1
Cn1c(O)c(C=Nc2ccc(N3CCOCC3)cc2)c(=O)n(C)c1=S | -7 | nt | nt | 4 | 68*
Cc1ccc2c(c1N)C(=O)c1ccccc1C2=O | nt | 10 | -1 | nt | -3
NC1=NCC(Cc2ccc(O)cc2)N1CCc1cccc2ccccc12 (stereo not given) | 100*! | nt | nt | 76 | nt
CCCCCOc1ccc(OC(=O)c2ccncc2)cc1 | 5 | 95 | nt | 4 | 74*
CC(C)CC(CO)Nc1nc(N(C)c2cccc(Cl)c2)c2ncn(C(C)C)c2n1 (stereo not given) | 9 | nt | nt | 1 | nt
CCCCCCSc1ccc(C2C3C(=O)N(C)C(=O)C3[C@]3(C(=O)OC)CCCCN23)cc1OC (stereo not given in full) | 10 | nt | nt | -3 | nt
Cc1cccc(N=c2c([N+](=O)[O-])nn(-c3ccc(Cl)cc3)n2O)c1 | 4 | 50 | -1 | -4 | -1
COC(=O)c1ccc(C(NC(=O)OCc2ccccc2)C(C)=CC(C)C(=O)NCc2ccc(OC)c(OC)c2)cc1 (stereo not given) | 1 | nt | nt | 2 | nt
SMILES | ugtP null kill | Mtb bLac sens | BioA inh | Sa RN4220 lethal | PfHsp40 rescue
NC1C2CN(c3nc4c(cc3F)c(=O)c(C(=O)O)cn4-c3ccc(F)cc3F)CC12 (stereo not given) | 98* | 100 | 0 | 100* | 1
COc1ccc(S(=O)(=O)Nc2cccc3c2OC(CN(C)C(=O)Nc2ccc(C(F)(F)F)cc2)C(C)CN(C(C)CO)C3=O)cc1 (stereo not given) | -1 | nt | nt | -1 | nt
COc1ccc(-c2nn(-c3ccccc3)cc2C(=O)NN=Cc2ccc([N+](=O)[O-])o2)cc1 | 100* | nt | nt | 97* | nt
O=C(NNC(=O)c1ccc([N+](=O)[O-])o1)c1ccccc1 | 99* | 100 | nt | 13 | -2
NCCCCCc1cn(C(CCC(=O)O)C(=O)NCCCCCCCCCCC(=O)N2CCNCC2)nn1 (stereo not given) | 2 | nt | nt | 6 | nt
N#CC(=Cc1ccc(N2CCOCC2)o1)C(=O)N1CCOCC1 | 3 | nt | nt | 5 | nt
CCOc1cc(C)c(Cl)cc1S(=O)(=O)NC1CC(C)(C)NC(C)(C)C1 | 3 | 2 | nt | 0 | 0
C#Cc1ccc(C2C=C(C(=O)NC3CC3)OC(OCC)C2CCCO)cc1 (stereo not given) | 2 | nt | nt | -1 | nt
CCC1CCCCN1S(=O)(=O)c1ccc(C(=O)Nc2nnc(-c3cccs3)o2)cc1 (stereo not given) | 99* | 2 | 1 | 95* | 60*
Cc1ccc(S(=O)c2snnc2C)cc1 (stereo not given) | 1 | -6 | -1 | 2 | -2

Compound activity deposited in PubChem BioAssay by several laboratories.
